In PubChem BioAssay (Tox21):
“And” between values parts separate entries of the source, which are not always exact repeats. Equal values may be shown once. A structure can be active in one record and inactive in another. The source made the active and inactive calls. The call rests on the fitted dose curve.

Test: qHTS assay to identify small molecule agonists of the estrogen related receptor (ERR) signaling pathway from Tox21 library (AID 1224849); further: nearly all actives have a fitted effect of over 15% in size
Conditions: ERR reporter cell line, ONE-Glo luciferase, 18 h; at 8.39 µM (top of the series)
Excerpt: National Center for Advancing Translational Sciences [NCATS]
NIH Chemical Genomics Center [NCGC]
U.S. Environmental Protection Agency [EPA]
National Institutes of Environmental Health Sciences [NIEHS]
National Toxicology Program [NTP]
Estrogen related receptors (ERRs), the first orphan nuclear receptors discovered, play an important role in the control of cellular energy metabolism. ERRs are required for high-energy production in response to the environmental challenges. ERR-alpha was also identified as an adverse marker for breast cancer progression; ERR-alpha-positive tumors have a poor prognosis. To screen and to identify environmental compounds that perturb the ERR signaling pathways could provide valuable information for potential therapeutic or preventive measures in the treatment of metabolic disease. For identifying ERR agonists, ERR cell line (provided by NTP) has been used to screen Tox21 10K library.
The ERR cells were dispensed at 2,000 cells/5 ul/well in 1536-well white plates using a Multidrop dispenser. After the assay plates were incubated at a 37 C/5% CO2 incubator for 6 hours, 23 nL of compounds dissolved in DMSO, positive and negative controls or DMSO only was transferred to the assay plate by a pin tool. The plates were incubated at 37 C for 18 hours. 4 ul/well of One-Glo reagent was added into the assay plates using a Flying Reagent Dispenser. After 30-minute incubation at room temperature, the luminescence intensity in the plates was measured using a ViewLux plate reader.
On the % scale 0 is the no-effect control and ±100 the full control effect.

Structure (SMILES) | activity change, positive = activation
NCCNCCNCCNCCN | 3.41% (inactive)

Same assay, conditions: ERR reporter cell line, ONE-Glo luciferase, 18 h; at 42.5 µM (top of the series)

Structure (SMILES) | activity change, positive = activation
O=C(c1cc(O)c(O)c(O)c1)c1ccc(O)c(O)c1O | -6.33% (inactive)
CS(=O)(=O)Nc1ccc([N+](=O)[O-])cc1Oc1ccccc1 | -19.6% (inactive)
CC#C[C@]1(O)CC[C@H]2[C@@H]3CCC4=CC(=O)CCC4=C3[C@@H](c3ccc(N(C)C)cc3)C[C@@]21C | -53.3% (inactive)
Nc1cc(-c2ccncc2)c[nH]c1=O | -5.23% (inactive)
OC[C@@H](O)[C@H](O)[C@H](O)[C@@H](O)CO | 4.66% (inactive) and 4.1% (inactive)
O=S(=O)(O)CCS | -0.0445% (inactive)
Cc1cc(O)c2c(c1)C(=O)c1cc(O)cc(O)c1C2=O | -4% (inactive)
CC1(C)O[C@@H]2C[C@H]3[C@@H]4C[C@H](F)C5=CC(=O)CC[C@]5(C)[C@H]4[C@@H](O)C[C@]3(C)[C@]2(C(=O)CO)O1 | -3.03% (inactive)
CC1Cc2ccccc2N1NC(=O)c1ccc(Cl)c(S(N)(=O)=O)c1 (stereo not given) | -17.1% (inactive)

Same assay, conditions: ERR reporter cell line, ONE-Glo luciferase, 18 h; at 92.4 µM (top of the series)

Structure (SMILES) | activity change, positive = activation
O=C(c1cc(O)c(O)c(O)c1)c1ccc(O)c(O)c1O | -10.5% (inactive) and -15.9% (inactive)
CS(=O)(=O)Nc1ccc([N+](=O)[O-])cc1Oc1ccccc1 | -48.5% (inactive)
C=C1C2CCC(C2)C1(C)C (stereo not given) | 0.557% (inactive) and 4.73% (inactive)
CCCCCCCCCC(=O)O | -1.8% (inactive) and -5.57% (inactive)
CC#C[C@]1(O)CC[C@H]2[C@@H]3CCC4=CC(=O)CCC4=C3[C@@H](c3ccc(N(C)C)cc3)C[C@@]21C | -62.2% (inactive)
O=C(O)c1cc(-c2ccccc2)nc2ccccc12 | 1.96% (active)
C=C(C)C(=O)OCCCCCCCCCCCC | 5.32% (inactive) and 1.41% (inactive)
COCC(C)O (stereo not given) | -0.602% (inactive) and 6.16% (inactive)
CCCCNC(N)=O | 7.41% (inactive) and 4.54% (inactive)
NC(=O)/N=N/C(N)=O | 0.308% (inactive) and 1.1% (inactive)
OC1CCCC1 | 4.85% (inactive) and 0.946% (inactive)
CCCCC(CC)COC(=O)/C=C\C(=O)OCC(CC)CCCC (stereo not given) | -6.56% (inactive) and 3.66% (inactive)
Cc1cc(=O)[nH]c(C(C)C)n1 | 2.86% (inactive) and -3.8% (inactive)
Nc1cc(-c2ccncc2)c[nH]c1=O | -0.579% (inactive)
CCCCC(CC)COC(C)=O (stereo not given) | 8.75% (inactive) and 0.0839% (inactive)
CCCCC(CC)C(=O)OCCOCCOCCOC(=O)C(CC)CCCC (stereo not given) | -11.1% (inactive) and 0.258% (inactive)
Oc1c(Cl)cc(Cl)c(Cl)c1Cl | -46.5% (inactive) and -37.8% (inactive)
CCCCCCCCCCCCOCC1CO1 (stereo not given) | -2.77% (inactive) and -4.37% (inactive)
OC[C@@H](O)[C@@H](O)[C@H](O)[C@@H](O)CO | 3.67% (inactive) and 4.92% (inactive)
CCCCCCOC(C)=O | 8.85% (inactive) and -7.41% (inactive)
O=[N+]([O-])C(CO)(CO)CO | 10.1% (inactive) and 10.2% (inactive)
CC1=C(/C=C/C(C)=C/C=C/C(C)=C/CO)C(C)(C)CCC1 | -2.72% (inactive) and -18.5% (inactive)
O=S(=O)(O)CCS | -7.56% (inactive)
CCOC(=O)/C=C\C(=O)OCC | 1.73% (inactive) and 0.529% (active)
CC(C)(CO)COC(=O)C(C)(C)CO | 2.22% (inactive) and 0.644% (inactive)
O=c1c(-c2ccc(O)cc2)coc2cc(O)ccc12 | 150% (active) and 64.9% (active)
NCCNCCNCCNCCN | 2.98% (inactive)
Cc1cc(O)c2c(c1)C(=O)c1cc(O)cc(O)c1C2=O | -40.4% (inactive)
CC1(C)O[C@@H]2C[C@H]3[C@@H]4C[C@H](F)C5=CC(=O)CC[C@]5(C)[C@H]4[C@@H](O)C[C@]3(C)[C@]2(C(=O)CO)O1 | -6.71% (inactive)
CC1Cc2ccccc2N1NC(=O)c1ccc(Cl)c(S(N)(=O)=O)c1 (stereo not given) | -13.4% (inactive)
